Only some compounds are listed: those with a hit (about 2.8% of all), similar ones and a draw of the others.
pS6 MEF inh: mTORC1 pathway inhibition measured by phospho-rpS6 | Tsc2-/- p53-/- MEF, phospho-rpS6 immunofluorescence/PI, 24 h | Potency, µM (top dose mostly 38.3 µM), for inactives: at the top dose activity change, negative = inhibition, hits mostly inhibitors | 0.78% of 44,000 active;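 note: potency is the fitted concentration of half-maximal effect; plate controls were DMSO for no effect and rapamycin for full effect; nearly all actives have a fitted effect of over 50% in size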
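Compounds act on Tsc2-/-, p53-/- fibroblasts carrying an empty vector for 24 h before fixation and dual staining for phospho-S6 and DNA (propidium iodide). Values are percentages of cells above a rapamycin-defined pS6/PI threshold.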
PTAP-TSG101 blk: TSG101-PTAP interaction inhibition, HIV-1 budding. AID 1347069. Potency, µM (highest dose often 115 µM), usual class: inhibitors. Fluorescence polarization, FITC-PTAP peptide/Tsg101, 20 min. 44,000 tested, under 10 active. Q99816; note: potency is the fitted concentration of half-maximal effect; 0% is about no effect
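Steps: Tsg101 binding domain (10 uM final) in HEPES pH 7.5/NaCl/Tween 20/EDTA/TCEP; add compound; add FITC-PTAP peptide (50 nM final); incubate 20 min r.t.; read polarization.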
S16 viability: cytotoxicity in S16 Pmp22-F2sN Schwann cells; S16 Pmp22-F2sN Schwann cells viability, CellTiter-Glo, 24 h; 0.48% of 43,000 active; Potency, µM (titrated, usually from 57.5 µM), without a hit: at the top dose activity change, negative = cytotoxicity, hits mostly cytotoxic; AID 1508642; note: potency is the fitted concentration of half-maximal effect; % is set by controls: 0 for no effect and ±100 for the full control effect; nearly all actives have a fitted effect of over 65% in size
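Used to flag compounds lowering reporter output through toxicity, this quantitative HTS measures ATP-based CellTiter-Glo luminescence in S16 Pmp22-F2sN Schwann cells after 24 h compound exposure at 37C.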
GALK inh: inhibitors of human galactokinase (GALK); recombinant GALK, Kinase-Glo ATP luminescence, 1 h; Potency, µM (series often up to 57.5 µM), for the others: at the highest dose activity, negative = inhibition, actives largely listed as inhibitors; 44,000 tested, under 10 active; AID 1347072;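 note: plate controls were full GALK reaction for no effect and reaction lacking GALK for full effect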
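Luminescent ATP-depletion readout (Kinase-Glo Plus, 10 min) after 1 h RT reaction of 5 nM GALK, 35 uM ATP, 100 uM galactose, pH 8.0 HEPES buffer. Decreased kinase activity scored as inhibition.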
PMP22 txn: modulates PMP22 transcription in S16 Schwann cells; S16 Pmp22-F2sN Schwann cells (luciferase reporters placed in the Pmp22 gene), FLuc/NLuc coincidence luminescence, 24 h; Potency, µM (top dose mostly 57.5 µM), without a hit: top-dose activity change, negative = inhibition, most hits filed as inhibitors; 2% of 43,000 active; AID 1508649; active = clear falling dose curves in both reporters; inconclusive = both reporters move, but less clearly or upward; inactive = either reporter flat; the % is the NLuc reporter signal; note: potency is the fitted concentration of half-maximal effect; % is set by controls: 0 for no effect and ±100 for the full control effect
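Schwann cells carrying the coincidence reporter were exposed to library compounds for 24 h at 37C, then lysed and read for FLuc and, after quenching, NLuc luminescence on a CCD imager.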
NLuc sat counter: NanoLuc enzyme inhibition artifact for PMP22 screen; shares compounds with PMP22 txn; Secreted NLuc enzyme (filtered S16 cell medium), Nano-Glo luminescence; Potency, µM (highest dose often 57.5 µM), without a hit: at the top dose activity change, negative = inhibition, hits mostly inhibitors; 4% of 690 active; note: potency is the fitted concentration of half-maximal effect; % is set by controls: 0 for no effect and ±100 for the full control effect
NLuc Km ctr: NanoLuc inhibition at Km substrate, PMP22 artifact check | shares compounds with PMP22 txn | secreted NLuc enzyme, coelenterazine luminescence, Km conditions | Potency, µM (top dose mostly 57.5 µM), without a hit: at the highest dose activity change, negative = inhibition, hits mostly inhibitors | 5% of 690 active | AID 1508639; note: potency is the fitted concentration of half-maximal effect; % is set by controls: 0 for no effect and ±100 for the full control effect
FLuc counter: counter-screen for PMP22 expression modulators: firefly luciferase inhibition. AID 1508640. purified P. pyralis FLuc, luminescence, 10 min. shares compounds with PMP22 txn. Potency, µM (highest dose often 57.5 µM), inactives show at the top dose activity, negative = inhibition, most hits filed as inhibitors. 690 tested, under 10 active; note: % of control where 0% means no effect
Target sequence (P08659 whole entry, looked up): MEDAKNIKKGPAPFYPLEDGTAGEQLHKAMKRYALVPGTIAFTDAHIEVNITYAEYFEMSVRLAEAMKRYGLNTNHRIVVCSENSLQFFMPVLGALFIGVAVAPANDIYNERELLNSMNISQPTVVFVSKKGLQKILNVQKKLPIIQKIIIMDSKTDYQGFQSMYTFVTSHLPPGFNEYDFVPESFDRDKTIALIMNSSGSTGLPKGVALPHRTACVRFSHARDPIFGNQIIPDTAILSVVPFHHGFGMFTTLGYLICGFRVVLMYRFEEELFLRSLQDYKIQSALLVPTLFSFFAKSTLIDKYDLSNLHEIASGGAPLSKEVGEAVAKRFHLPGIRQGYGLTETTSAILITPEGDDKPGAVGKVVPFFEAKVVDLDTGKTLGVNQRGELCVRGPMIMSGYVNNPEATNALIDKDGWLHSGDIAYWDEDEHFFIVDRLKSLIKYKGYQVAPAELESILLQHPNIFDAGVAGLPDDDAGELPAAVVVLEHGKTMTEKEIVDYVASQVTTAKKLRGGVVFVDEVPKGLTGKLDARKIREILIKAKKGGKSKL
S16 F2sN tox cnf: S16 Schwann cell cytotoxicity, confirmatory. 7% of 690 active. S16 Schwann cells viability, CellTiter-Glo ATP luminescence, 24 h. Potency, µM (doses to about 57.5 µM), for the others: at the top dose activity change, negative = viability loss, hits mostly cytotoxic. shares compounds with PMP22 txn; note: potency is the fitted concentration of half-maximal effect; % is set by controls: 0 for no effect and ±100 for the full control effect
PMP22 txn cnf: PMP22 transcription modulation, confirmatory. AID 1508646. shares compounds with PMP22 txn. 22% of 690 active. S16 Schwann cells Pmp22-F2sN, dual luciferase, 24 h. Potency, µM (titrated, usually from 57.5 µM), without a hit: at the top dose activity change, negative = inhibition, hits mostly inhibitors; active = clear falling dose curves in both reporters; inconclusive = both reporters move, but less clearly or upward; inactive = either reporter flat; the % is the FLuc reporter signal; note: potency is the fitted concentration of half-maximal effect
PMP22 HiBiT cnf: rat PMP22 protein level modulation, confirmatory; shares compounds with PMP22 txn; S16 Schwann cells Pmp22-HiBiT, luminescence, 48 h; Potency, µM (doses to about 27.9 µM), without a hit: at the highest dose activity change, negative = inhibition, usual class: inhibitors; 95 tested, under 10 active
Target sequence (P25094 whole entry, looked up): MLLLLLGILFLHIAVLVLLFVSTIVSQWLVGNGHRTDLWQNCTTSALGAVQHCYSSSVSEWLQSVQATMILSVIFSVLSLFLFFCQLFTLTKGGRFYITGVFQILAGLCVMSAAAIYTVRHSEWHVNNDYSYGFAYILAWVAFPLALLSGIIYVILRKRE
The depositor's hits bear a star; i = inactive; ? = inconclusive; . = not tested or not shown. Unless noted, calls come from the whole dose curve; as a rule, active = well fitted curve in the direction sought with a large enough effect; inconclusive = small, poorly fitted or top-dose-only effect, or another doubt; inactive = no such curve, though single readings can be large; an effect the other way counts as inactive or inconclusive.

SMILES	pS6 MEF inh	PTAP-TSG101 blk	S16 viability	GALK inh	PMP22 txn	NLuc sat counter	NLuc Km ctr	FLuc counter	S16 F2sN tox cnf	PMP22 txn cnf	others
CCc1ccc(Nc2nc3c(S(=O)(=O)c4ccc(C)cc4)nnn3c3ccsc23)cc1	-11%	i	3%	0%	5.8µM*	-10%	?	3%	?	-39%
Cc1ccc(C)c(N2CCN(CCCNC(=O)c3ccc4nc(C(C)C)oc4c3)CC2)c1	-6%	i	?	-3%	11µM*	?	?	4%	?	?
Cc1ccc(-n2c3c(cc(C(=O)Nc4ccccc4C(N)=O)c2=O)C(=O)CC(C)(C)C3)cc1	2%	i	0%	1%	3.4µM*	?	-4%	5%	-14%	-32%
COc1ccc(NC(=O)Cn2c(=O)n(CCC(=O)NCc3ccccc3OC)c(=O)c3ccccc32)cc1Cl	-5%	i	8%	0%	15µM*	-5%	3%	6%	-19%	13µM*	PMP22 HiBiT cnf=?
CCc1ccccc1NC(=O)CN(c1ccccc1)S(=O)(=O)c1ccsc1C(=O)OC	-8%	i	1%	1%	-2%	.	.	.	.	.
Cc1cc(Cl)ccc1NC(=O)c1cccc(NC(=O)N2CCSc3ncccc32)c1	-3%	i	-8%	?	?	.	.	.	.	.
CC(=O)c1ccc(N2CCN(S(=O)(=O)c3cc(-c4onc(C)c4C)ccc3C)CC2)cc1	-14%	i	-15%	1%	10µM*	?	?	-1%	-9%	-18%
COc1ccccc1C1C=C(c2ccc(F)cc2)Nc2nc(-c3ccc(Cl)cc3)nn21 (configuration not stated)	-16%	i	?	-11%	?	.	.	.	.	.
COc1cccc(N2CC(NC(=O)c3ccc4c(c3)OCO4)CC2=O)c1 (configuration not stated)	0%	i	-6%	-3%	12%	.	.	.	.	.
CCN1CCN(CCCNC(=O)c2ccc3c(c2)sc2nc(-c4ccc(C)cc4)cn23)CC1	9%	i	?	1%	9.5µM*	15µM*	?	6.9µM*	19µM*	17µM*
O=C(Nc1ccc(Br)c2cccnc12)c1cccc2ccccc12	-5%	i	14%	2%	16µM*	-10%	1%	2%	13%	?
CCN1CCOC(=O)C1CC(=O)Nc1cc(Cl)ccc1C (configuration not stated)	?	i	?	8%	11µM*	-8%	0%	-6%	?	?
CCc1ccc(-c2cc(C)no2)cc1S(=O)(=O)NCc1ccc(OC)cc1	?	i	2%	2%	6µM*	?	?	-18%	-11%	?
Cc1c(C(=O)N2CCC(C)CC2)c(S(=O)(=O)Nc2ccc(OC(F)(F)F)cc2)c(C)n1C	0%	i	5%	-5%	1%	.	.	.	.	.
Cc1ccccc1S(=O)(=O)Cc1ccc(C(=O)NCc2ccccc2Cl)o1	-16%	i	-3%	1%	?	-9%	-4%	?	4%	-2%
O=C(Nc1c(C(=O)N2CCN(c3ccccc3)CC2)oc2ccccc12)c1ccco1	1%	i	-20%	0%	2%	.	.	.	.	.
CCC(=O)N1CCc2cc(S(=O)(=O)CCC(=O)Nc3ccc(Cl)c(C(F)(F)F)c3)ccc21	-12%	i	-16%	6%	11µM*	-6%	5%	7%	-1%	18µM*	PMP22 HiBiT cnf=?
COc1ccc(CCNCc2c(C(=O)O)c(C)n(Cc3ccccc3C)c2C)c(OC)c1	-2%	i	-4%	5%	-1%	.	.	.	.	.
COCCNc1oc(-c2ccc(COc3ccc(OC)cc3)o2)nc1C#N	-12%	i	-15%	?	?	?	-6%	-18%	?	-11%
CCc1nnc(NC(=O)CSc2nccn2Cc2ccccc2)s1	-15%	i	0%	3%	-26%	.	.	.	.	.
CCN1CCOC(=O)C1CC(=O)Nc1ccc(C)c(Cl)c1 (configuration not stated)	?	i	?	3%	?	.	.	.	.	.
Cc1cc(C)c(NS(=O)(=O)c2cc(-c3cnc(C4CC4)o3)ccc2C)c(C)c1	30%	i	3%	-3%	-6%	.	.	.	.	.
Cc1cc(Br)cc2c1N(Cc1ccccc1OC(C)C)C(=O)C2=O	?	i	?	0%	9.5µM*	?	?	-21%	?	15µM*
COc1ccc2c(c1)c(=O)c(C(=O)c1ccc(Cl)cc1)cn2CC(=O)Nc1ccc2c(c1)OCO2	3%	i	19%	0%	-42%	.	.	.	.	.
O=C(Nc1cccc2cccnc12)c1cccc2ccccc12	-5%	i	2%	9%	?	.	.	.	.	.
COc1ccc(CCNC(=O)Cn2c(-c3cccs3)cc3cc(F)ccc32)cc1OC	-10%	i	9%	-10%	?	.	.	.	.	.	PMP22 HiBiT cnf=?
CCCCNc1nc2c(S(=O)(=O)c3ccc(Cl)cc3)nnn2c2ccsc12	5%	i	0%	-9%	20µM*	-14%	?	4%	-3%	-19%

Screening results as filed in PubChem.
